According to PubChem BioAssay (NCATS):
Records with an inconclusive call do not appear. The source made the active and inactive calls. Unless noted, calls come from the whole dose curve; as a rule, active = well fitted curve in the direction sought with a large enough effect; inconclusive = small, poorly fitted or top-dose-only effect, or another doubt; inactive = no such curve, though single readings can be large; an effect the other way counts as inactive or inconclusive.

Experiments:
[1] = biological target: Cytochrome P450 1A2 (Homo sapiens) (UniProt P05177); assay: p450-cyp1a2 (AID 410; calls by dose curve; note: potency is the fitted concentration of half-maximal effect)
Chain of Cytochrome P450 1A2 (Homo sapiens) (P05177 whole entry, looked up): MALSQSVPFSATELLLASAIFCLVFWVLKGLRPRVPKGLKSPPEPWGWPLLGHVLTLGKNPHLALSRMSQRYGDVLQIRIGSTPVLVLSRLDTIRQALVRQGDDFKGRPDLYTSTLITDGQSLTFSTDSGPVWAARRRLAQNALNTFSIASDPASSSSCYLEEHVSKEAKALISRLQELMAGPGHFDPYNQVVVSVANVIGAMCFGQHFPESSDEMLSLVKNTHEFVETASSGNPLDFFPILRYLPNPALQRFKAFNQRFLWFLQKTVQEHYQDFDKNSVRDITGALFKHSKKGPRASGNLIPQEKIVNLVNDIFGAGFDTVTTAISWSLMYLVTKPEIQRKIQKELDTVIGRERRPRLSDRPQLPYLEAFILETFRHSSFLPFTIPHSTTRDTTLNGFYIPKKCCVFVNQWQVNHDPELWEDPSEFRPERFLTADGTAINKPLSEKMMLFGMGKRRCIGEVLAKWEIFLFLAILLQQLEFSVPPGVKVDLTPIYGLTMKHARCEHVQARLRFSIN
Method in brief: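 Luminescent readout of luciferin formed from Luciferin-ME by human CYP1A2; data normalized against complete inhibition by 57 uM furafylline. Enzyme 20nM, substrate 100uM at Km, 100mM KPO4 buffer, 60 min reaction at room temperature.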

[2] = biological target: Glucocorticoid receptor (Homo sapiens) (UniProt P04150); assay: GR-GFP Redistribution (AID 450;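 active = compounds whose dose series gives a full or clear partial fitted curve of increased nuclear translocation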; note: potency is the fitted concentration of half-maximal effect)
Chain of Glucocorticoid receptor (Homo sapiens) (P04150 whole entry, looked up, the tested form may be a part): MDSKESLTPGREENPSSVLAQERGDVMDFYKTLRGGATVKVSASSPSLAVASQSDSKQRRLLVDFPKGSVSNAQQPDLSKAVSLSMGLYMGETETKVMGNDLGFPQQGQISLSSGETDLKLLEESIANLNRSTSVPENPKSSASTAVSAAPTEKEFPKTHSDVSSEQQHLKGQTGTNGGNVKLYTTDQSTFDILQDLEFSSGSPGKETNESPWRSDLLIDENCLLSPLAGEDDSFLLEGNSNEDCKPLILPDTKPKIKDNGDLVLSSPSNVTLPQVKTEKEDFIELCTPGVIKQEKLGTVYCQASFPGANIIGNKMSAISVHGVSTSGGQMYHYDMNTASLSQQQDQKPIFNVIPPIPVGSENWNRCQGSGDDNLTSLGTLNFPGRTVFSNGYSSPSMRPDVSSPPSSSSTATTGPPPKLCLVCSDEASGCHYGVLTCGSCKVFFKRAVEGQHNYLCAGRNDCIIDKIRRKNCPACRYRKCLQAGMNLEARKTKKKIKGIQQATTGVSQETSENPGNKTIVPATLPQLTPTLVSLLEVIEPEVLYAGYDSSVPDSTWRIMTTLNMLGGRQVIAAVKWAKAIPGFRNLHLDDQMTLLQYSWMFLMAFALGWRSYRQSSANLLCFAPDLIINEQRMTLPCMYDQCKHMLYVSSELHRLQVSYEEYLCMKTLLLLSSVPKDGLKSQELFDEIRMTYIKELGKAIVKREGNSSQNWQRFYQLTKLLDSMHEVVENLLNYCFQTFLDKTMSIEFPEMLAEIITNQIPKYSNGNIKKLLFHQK

[3] = biological target: Glucocorticoid receptor (Homo sapiens) (UniProt P04150); assay: GR-EFC Redistribution (AID 451; calls by dose curve; note: potency is the fitted concentration of half-maximal effect); details: CHO-K1 GR-EFC translocation, beta-gal luminescence, 2 h
Method in brief: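 CHO-K1 cells expressing nuclear EA and GR-ED fragments of b-gal; compounds titrated up to 46 uM final, 2 h at 37 C. GR nuclear translocation read as complemented b-gal luminescence after 1 h RT detection.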

[4] = biological target: Mitogen-activated protein kinase 10 (Mus musculus) (UniProt Q61831); assay: JNK3 AlphaScreen Assay (AID 530; active = well fitted curve in either direction with a large enough effect, not every such curve was filed as active;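 note: kinase came from lysate of stimulated human HepG2 cells; signal reports phosphorylation of biotinylated GST-cJun 1-79 at Ser73 with 10 µM ATP; % is set by controls: 0 for no effect and ±100 for the full control effect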)
Method in brief: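 Pre-activated (IL-1β/TNFα) JNK3 in HepG2 lysates phosphorylates biotin-GST-cJun(1-79), 10 uM ATP; anti-phospho-cJun(Ser73) AlphaScreen read at room temperature, pH 7.6 Tris buffer. Compounds pre-incubated 15 min as titrations.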

[5] = biological target: 3',5'-cyclic-AMP phosphodiesterase 4B (Homo sapiens) (UniProt Q07343); assay: qHTS Assay for Inhibitors of PDE-IV (AID 607; active = well fitted activation curve with a large enough effect in the main read-out, with a control signal flat, not every such curve was filed as active; note: % of control where 0% means no effect)
Chain of 3',5'-cyclic-AMP phosphodiesterase 4B (Homo sapiens) (Q07343 whole entry, looked up): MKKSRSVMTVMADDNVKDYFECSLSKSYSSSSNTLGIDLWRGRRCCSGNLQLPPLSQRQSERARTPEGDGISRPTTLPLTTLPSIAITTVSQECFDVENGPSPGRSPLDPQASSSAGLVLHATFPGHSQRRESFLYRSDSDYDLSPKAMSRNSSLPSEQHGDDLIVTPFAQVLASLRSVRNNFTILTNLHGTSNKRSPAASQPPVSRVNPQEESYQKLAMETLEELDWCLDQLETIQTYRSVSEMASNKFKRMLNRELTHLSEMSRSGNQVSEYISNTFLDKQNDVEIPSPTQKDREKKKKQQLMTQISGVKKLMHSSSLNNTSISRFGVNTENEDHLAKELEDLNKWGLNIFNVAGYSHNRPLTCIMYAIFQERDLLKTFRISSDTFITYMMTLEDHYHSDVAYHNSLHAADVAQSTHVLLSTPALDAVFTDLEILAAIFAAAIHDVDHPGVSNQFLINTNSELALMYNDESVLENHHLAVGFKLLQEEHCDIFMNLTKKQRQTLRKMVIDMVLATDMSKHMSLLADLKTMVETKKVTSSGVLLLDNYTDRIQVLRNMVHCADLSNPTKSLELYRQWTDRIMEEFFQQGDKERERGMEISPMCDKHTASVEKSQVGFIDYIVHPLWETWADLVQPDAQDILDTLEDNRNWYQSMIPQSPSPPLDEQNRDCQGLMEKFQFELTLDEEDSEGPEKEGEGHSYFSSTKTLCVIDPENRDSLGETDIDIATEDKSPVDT
Method in brief: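 HEK293 ACTOne cells with CNG channel (1000/well), endogenous PDE4; membrane potential dye, compounds up to 22.9 uM final. Fluorescence Ex 535/Em 590; RO 20-1724 (100 uM final) as reference.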

[6] = biological target: Cytochrome P450 2C19 (Homo sapiens) (UniProt P33261); assay: qHTS Assay for Inhibitors and Substrates of Cytochrome P450 2C19 (AID 899); note: potency is the fitted concentration of half-maximal effect; nearly all actives have a fitted effect of over 60% in size
Chain of Cytochrome P450 2C19 (Homo sapiens) (P33261 whole entry, looked up): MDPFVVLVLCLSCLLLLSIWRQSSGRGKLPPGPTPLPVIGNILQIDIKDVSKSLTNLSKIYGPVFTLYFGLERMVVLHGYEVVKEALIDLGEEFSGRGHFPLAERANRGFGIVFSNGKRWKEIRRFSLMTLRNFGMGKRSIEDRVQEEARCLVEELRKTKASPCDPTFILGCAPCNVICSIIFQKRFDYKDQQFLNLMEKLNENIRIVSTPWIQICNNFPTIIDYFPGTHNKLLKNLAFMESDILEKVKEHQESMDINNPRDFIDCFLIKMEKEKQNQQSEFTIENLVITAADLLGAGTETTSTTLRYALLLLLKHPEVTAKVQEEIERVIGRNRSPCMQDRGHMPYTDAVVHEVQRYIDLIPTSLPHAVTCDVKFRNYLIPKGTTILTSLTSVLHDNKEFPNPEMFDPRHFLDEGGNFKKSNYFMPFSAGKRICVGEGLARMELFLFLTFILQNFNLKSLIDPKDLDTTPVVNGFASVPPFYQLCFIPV
Method in brief: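 5 nM human CYP2C19 with 10uM Luciferin-H EGE (at KM) in 50mM KPO4, compound preincubated 10 min at 37C, then NADPH regeneration for 60 min at 37C. Luciferin read by luminescence after detection reagent; normalized to 57uM ketoconazole as full inhibition.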

[7] = biological target: ATP-dependent 6-phosphofructokinase (Trypanosoma brucei brucei) (UniProt O15648); assay: qHTS Assay to Find Inhibitors of T. brucei phosphofructokinase: hit validation (AID 492961);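 note: luminescence reports ADP formed as PFK phosphorylates fructose-6-phosphate with ATP; % is set by controls: 0 for no effect and ±100 for the full control effect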
Chain of ATP-dependent 6-phosphofructokinase (Trypanosoma brucei brucei) (O15648 whole entry, looked up): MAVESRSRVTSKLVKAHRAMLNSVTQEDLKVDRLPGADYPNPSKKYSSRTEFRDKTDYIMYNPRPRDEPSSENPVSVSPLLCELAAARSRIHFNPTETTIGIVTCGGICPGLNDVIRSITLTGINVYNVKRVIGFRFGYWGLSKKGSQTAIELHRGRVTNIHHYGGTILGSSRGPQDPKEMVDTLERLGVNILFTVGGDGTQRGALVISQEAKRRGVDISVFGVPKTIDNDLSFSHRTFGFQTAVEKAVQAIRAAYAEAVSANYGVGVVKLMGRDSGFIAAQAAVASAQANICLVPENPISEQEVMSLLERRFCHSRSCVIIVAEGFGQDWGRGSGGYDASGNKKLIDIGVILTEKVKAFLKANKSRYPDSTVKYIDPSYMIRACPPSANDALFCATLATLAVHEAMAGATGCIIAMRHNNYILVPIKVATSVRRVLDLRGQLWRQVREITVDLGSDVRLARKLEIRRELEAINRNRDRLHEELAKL
Method in brief: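 Compounds titrated; %activity normalized to 0x and 1x enzyme controls, curve-fitted. Readout: ADP-Glo luminescence after 45 min room-temperature reaction of 1.25 nM PFK, 0.1 mM ATP, 0.5 mM F6P, pH 8.0.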

[8] = biological target: Ubiquitin carboxyl-terminal hydrolase 1 (Homo sapiens) (UniProt O94782); assay: Inhibitors of USP1/UAF1: Pilot qHTS (AID 504865);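 note: rhodamine fluorescence freed from ubiquitin-rhodamine substrate followed over time; top concentration of the series differs between compounds; % is set by controls: 0 for no effect and ±100 for the full control effect; nearly all actives have a fitted effect of over 35% in size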
Chain of Ubiquitin carboxyl-terminal hydrolase 1 (Homo sapiens) (O94782 whole entry, looked up): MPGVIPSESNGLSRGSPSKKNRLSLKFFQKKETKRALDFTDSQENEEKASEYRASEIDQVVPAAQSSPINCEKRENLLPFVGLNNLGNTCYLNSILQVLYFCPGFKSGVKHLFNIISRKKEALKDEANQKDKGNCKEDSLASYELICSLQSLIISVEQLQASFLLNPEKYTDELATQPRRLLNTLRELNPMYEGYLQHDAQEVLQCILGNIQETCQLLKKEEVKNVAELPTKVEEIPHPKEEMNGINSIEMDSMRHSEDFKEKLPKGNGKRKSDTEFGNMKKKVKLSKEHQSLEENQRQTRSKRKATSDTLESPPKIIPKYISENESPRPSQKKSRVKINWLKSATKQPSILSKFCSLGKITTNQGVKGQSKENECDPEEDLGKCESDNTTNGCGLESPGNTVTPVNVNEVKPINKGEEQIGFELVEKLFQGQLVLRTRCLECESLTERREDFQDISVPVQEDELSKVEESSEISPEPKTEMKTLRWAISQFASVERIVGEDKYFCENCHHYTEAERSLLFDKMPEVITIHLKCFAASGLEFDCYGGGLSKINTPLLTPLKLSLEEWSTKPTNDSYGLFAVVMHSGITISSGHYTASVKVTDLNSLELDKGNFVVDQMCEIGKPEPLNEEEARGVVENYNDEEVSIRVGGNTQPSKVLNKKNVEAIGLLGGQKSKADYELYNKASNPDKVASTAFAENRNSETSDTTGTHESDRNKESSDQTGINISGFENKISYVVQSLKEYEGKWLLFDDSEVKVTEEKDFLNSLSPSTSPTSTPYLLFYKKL
Method in brief: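 USP1/UAF1 complex (1nM) preincubated with compound 15 min at room temperature, then Ub-Rho substrate (150nM final) added. Fluorescence read kinetically at 480/540 nm, 6 reads every 60 seconds. Buffer: 50mM HEPES pH 7.8, 0.5mM EDTA, 0.1 mg/ml BSA, 1mM TCEP, 0.01% Tween-20.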

[9] = biological target: DNA dC->dU-editing enzyme APOBEC-3G (Homo sapiens) (UniProt Q9HC16); assay: qHTS for inhibitors of Vif-A3G interactions: Validation (AID 588379); note: 0% is about no effect
Chain of DNA dC->dU-editing enzyme APOBEC-3G (Homo sapiens) (Q9HC16 whole entry, looked up): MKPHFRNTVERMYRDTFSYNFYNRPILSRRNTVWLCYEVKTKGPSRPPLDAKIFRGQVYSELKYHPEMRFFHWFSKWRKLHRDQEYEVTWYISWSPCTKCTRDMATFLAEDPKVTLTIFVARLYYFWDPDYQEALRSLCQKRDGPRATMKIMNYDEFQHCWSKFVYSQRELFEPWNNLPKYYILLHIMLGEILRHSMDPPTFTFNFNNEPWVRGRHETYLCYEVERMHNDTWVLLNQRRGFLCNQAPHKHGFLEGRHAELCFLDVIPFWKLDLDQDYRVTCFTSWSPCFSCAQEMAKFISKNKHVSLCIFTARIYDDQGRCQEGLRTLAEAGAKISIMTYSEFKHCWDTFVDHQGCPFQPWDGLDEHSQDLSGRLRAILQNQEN
Method in brief: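 HeLa cells stably expressing Vif and A3G-eYFP, 700 cells/well, incubated overnight at 37 deg C, then exposed to compound overnight at 37 deg C. Inhibition of Vif-mediated degradation read as increased yellow fluorescence (Ex 488/Em 500-530) by laser-scanning cytometry.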

[10] = biological target: Luciferin 4-monooxygenase (Photinus pyralis) (UniProt P08659); assay: Biochemical firefly luciferase enzyme assay for NPC (AID 624030);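 note: purified P. pyralis luciferase at 10 nM with luciferin and ATP substrate; 0% = DMSO and -100% = full luciferase inhibition by PTC124 control; nearly all actives have a fitted effect of over 70% in size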
Chain of Luciferin 4-monooxygenase (Photinus pyralis) (P08659 whole entry, looked up): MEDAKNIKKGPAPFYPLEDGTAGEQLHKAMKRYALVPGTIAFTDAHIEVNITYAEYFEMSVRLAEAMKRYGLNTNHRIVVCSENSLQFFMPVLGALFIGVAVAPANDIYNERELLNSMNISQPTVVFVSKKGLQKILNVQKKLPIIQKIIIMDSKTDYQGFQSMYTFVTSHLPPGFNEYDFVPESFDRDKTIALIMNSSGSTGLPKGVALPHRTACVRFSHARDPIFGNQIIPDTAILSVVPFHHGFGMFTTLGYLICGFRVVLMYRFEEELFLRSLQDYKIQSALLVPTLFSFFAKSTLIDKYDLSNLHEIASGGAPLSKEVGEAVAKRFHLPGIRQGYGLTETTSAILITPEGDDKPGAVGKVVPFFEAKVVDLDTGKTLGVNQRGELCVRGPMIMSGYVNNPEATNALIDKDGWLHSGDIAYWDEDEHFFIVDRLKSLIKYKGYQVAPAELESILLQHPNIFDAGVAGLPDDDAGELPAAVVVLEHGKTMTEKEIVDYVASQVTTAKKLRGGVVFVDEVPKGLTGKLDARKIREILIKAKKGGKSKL
Method in brief: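 Purified P. pyralis luciferase at 10 nM in 50 mM Tris Acetate (final), luminescence read within 5 minutes of enzyme addition to compounds. Activity normalised to PTC124 versus DMSO; concentration-response curves classed by r2, magnitude and activity.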

[11] = S16 Schwann cell viability assay (CellTiter-Glo assay) (AID 624031);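 note: native untransfected S16 rat Schwann cells; cellular ATP luminescence as a viability measure; plate controls were DMSO-treated cells for no effect and cell-free wells for full effect; nearly all actives have a fitted effect of over 70% in size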
Method in brief: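 Parental S16 cells, 24 h compound, 37 °C. ATP-luminescence viability; DMSO = 0% activity, empty wells as reference; curves classified by fit quality and efficacy.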

[12] = S16 Schwann cell PMP22 intronic element firefly luciferase assay (AID 624032);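 note: plate controls were DMSO for no effect and PTC124 positive control mean for full effect; nearly all actives have a fitted effect of over 30% in size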
Method in brief: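 Rat S16 Schwann cells stably carrying firefly luciferase driven by a PMP22 intronic element, in 10% FBS, treated 24 h at 37 C. ONE-Glo luminescence normalized to PTC124 control and DMSO (0%); curves classed by r2, magnitude and activity.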

[13] = S16 Schwann cell PMP22 intronic element beta-lactamase assay (AID 624044; calls by dose curve;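 note: 0% = DMSO and -100% = potassium clavulanate positive control; nearly all actives have a fitted effect of over 15% in size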); details: S16 rat Schwann cells, PMP22 element beta-lactamase FRET, 24 h; ratio activity, negative = inhibition: at 38.3 µM (top of the series)
Method in brief: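 Rat S16 Schwann cells with beta-Lac driven by a PMP22 intronic element, compound-treated 24 h at 37 °C. LiveBLAzer FRET B/G read: 460 nm normalized to potassium clavulanate vs DMSO; 535 nm FRET as viability; concentration-effect curves classified.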

[14] = qHTS profiling for inhibitors of Plasmodium falciparum proliferation (AID 504749);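 note: 0% = DMSO vehicle and full inhibition = artemisinin control; nearly all actives have a fitted effect of over 60% in size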; details: P. falciparum in erythrocytes, SYBR Green DNA, 72 h, at 28.7 µM (top of the series)
Method in brief: (§1)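 P. falciparum-infected erythrocytes (0.3% parasitemia, 2.5% hematocrit) incubated with compound 72 h at 37 C, 5% CO2. Parasite DNA detected by SYBR Green after lysis, overnight at room temperature; normalised to 0.29 uM artemisinin and DMSO.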

3D7 = assay: as above; details: P. falciparum in erythrocytes, SYBR Green DNA, 72 h; series mostly up to 28.7 µM
Method in brief: as §1

7G8 = assay: as above; details: P. falciparum in erythrocytes, SYBR Green DNA, 72 h; series mostly up to 28.7 µM
Method in brief: as §1

AA1029 = assay: as above; details: P. falciparum in erythrocytes, SYBR Green DNA, 72 h; series mostly up to 28.7 µM
Method in brief: as §1

AS120 = assay: as above; details: P. falciparum in erythrocytes, SYBR Green DNA, 72 h; series mostly up to 28.7 µM
Method in brief: as §1

ATS189 = assay: as above; details: P. falciparum in erythrocytes, SYBR Green DNA, 72 h; series mostly up to 28.7 µM
Method in brief: as §1

ATS95 = assay: as above; details: P. falciparum in erythrocytes, SYBR Green DNA, 72 h; series mostly up to 28.7 µM
Method in brief: as §1

C2A = assay: as above; details: P. falciparum in erythrocytes, SYBR Green DNA, 72 h; series mostly up to 28.7 µM
Method in brief: as §1

CP185 = assay: as above; details: P. falciparum in erythrocytes, SYBR Green DNA, 72 h; series mostly up to 28.7 µM
Method in brief: as §1

CP191 = assay: as above; details: P. falciparum in erythrocytes, SYBR Green DNA, 72 h; series mostly up to 28.7 µM
Method in brief: as §1

CP192 = assay: as above; details: P. falciparum in erythrocytes, SYBR Green DNA, 72 h; series mostly up to 28.7 µM
Method in brief: as §1

CP194 = assay: as above; details: P. falciparum in erythrocytes, SYBR Green DNA, 72 h; series mostly up to 28.7 µM
Method in brief: as §1

CP201 = assay: as above; details: P. falciparum in erythrocytes, SYBR Green DNA, 72 h; series mostly up to 28.7 µM
Method in brief: as §1

CP203 = assay: as above; details: P. falciparum in erythrocytes, SYBR Green DNA, 72 h; series mostly up to 28.7 µM
Method in brief: as §1

CP211 = assay: as above; details: P. falciparum in erythrocytes, SYBR Green DNA, 72 h; series mostly up to 28.7 µM
Method in brief: as §1

CP215 = assay: as above; details: P. falciparum in erythrocytes, SYBR Green DNA, 72 h; series mostly up to 28.7 µM
Method in brief: as §1

CP217 = assay: as above; details: P. falciparum in erythrocytes, SYBR Green DNA, 72 h; series mostly up to 28.7 µM
Method in brief: as §1

CP237 = assay: as above; details: P. falciparum in erythrocytes, SYBR Green DNA, 72 h; series mostly up to 28.7 µM
Method in brief: as §1

CP238 = assay: as above; details: P. falciparum in erythrocytes, SYBR Green DNA, 72 h; series mostly up to 28.7 µM
Method in brief: as §1

CP247 = assay: as above; details: P. falciparum in erythrocytes, SYBR Green DNA, 72 h; series mostly up to 28.7 µM
Method in brief: as §1

CP250 = assay: as above; details: P. falciparum in erythrocytes, SYBR Green DNA, 72 h; series mostly up to 28.7 µM
Method in brief: as §1

CP252 = assay: as above; details: P. falciparum in erythrocytes, SYBR Green DNA, 72 h; series mostly up to 28.7 µM
Method in brief: as §1

CP256 = assay: as above; details: P. falciparum in erythrocytes, SYBR Green DNA, 72 h; series mostly up to 28.7 µM
Method in brief: as §1

O=C(O)[C@H]1C[C@@H](CP(=O)(O)O)CCN1
active: Potency [1] 25.1 µM | Potency [6] 7.94 µM
inactive: Potency [2] > 46 µM | Potency [3] > 46 µM | Potency [4] | Potency [5] | Potency [7] | Potency [8] | outcome [9] | Potency [10] | Potency [11] | Potency [12] | Potency [13] | activity, negative = inhibition ([14]; parasite line A) -7.9% | activity, negative = inhibition ([14]; parasite line B) -2.91% | Potency (3D7) | Potency (7G8) | Potency (AA1029) | Potency (AS120) | Potency (ATS189) | Potency (ATS95) | Potency (C2A) | Potency (CP185) | Potency (CP191) | Potency (CP192) | Potency (CP194) | Potency (CP201) | Potency (CP203) | Potency (CP211) | Potency (CP215) | Potency (CP217) | Potency (CP237) | Potency (CP238) | Potency (CP247) | Potency (CP250) | Potency (CP252) | Potency (CP256)
